Screens from PubChem BioAssay.
In the library only some 5.8% were active in any assay of this set; here they are far more common.
SW480 rerep = induces DNA re-replication in SW480 colon adenocarcinoma cells. SW480 DNA re-replication, Hoechst DNA content imaging, 48 h. Potency, µM (highest dose often 46.1 µM), most hits filed as activators. 340,000 tested, 1.8% active; also: nearly all actives have a fitted effect of over 55% in size
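Image-based DNA-content assay: after two days of treatment, nuclei were labelled with the DNA dye Hoechst and imaged, and hits were compounds raising the count of nuclei showing high fluorescence intensity.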
12-LOX inh = blocks human arachidonate 12S-lipoxygenase | P18054 | Potency, µM (highest dose often 108 µM), hits mostly inhibitors | 580,000 tested, 1.1% active | purified 12hLO, xylenol orange hydroperoxide absorbance
Target sequence (P18054 whole entry, looked up): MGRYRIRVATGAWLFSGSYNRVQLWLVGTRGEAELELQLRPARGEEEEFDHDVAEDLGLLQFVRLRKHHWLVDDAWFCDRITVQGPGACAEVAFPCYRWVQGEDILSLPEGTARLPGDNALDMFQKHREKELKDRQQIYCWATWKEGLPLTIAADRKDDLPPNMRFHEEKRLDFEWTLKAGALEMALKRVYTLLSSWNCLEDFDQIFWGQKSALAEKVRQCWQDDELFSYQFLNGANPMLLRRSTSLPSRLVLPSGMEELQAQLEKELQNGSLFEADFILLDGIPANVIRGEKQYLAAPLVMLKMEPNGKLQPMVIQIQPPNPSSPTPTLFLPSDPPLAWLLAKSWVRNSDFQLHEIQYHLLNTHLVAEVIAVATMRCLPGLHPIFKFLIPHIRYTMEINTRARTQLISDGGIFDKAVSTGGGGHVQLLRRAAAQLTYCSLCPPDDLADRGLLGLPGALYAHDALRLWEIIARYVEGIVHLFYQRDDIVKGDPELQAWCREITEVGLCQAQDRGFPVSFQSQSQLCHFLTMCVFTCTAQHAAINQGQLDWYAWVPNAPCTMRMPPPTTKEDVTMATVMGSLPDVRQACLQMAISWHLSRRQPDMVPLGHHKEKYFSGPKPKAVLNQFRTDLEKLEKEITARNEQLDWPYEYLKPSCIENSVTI
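Hydroperoxide product was detected by ferrous iron/xylenol orange as the 573 to 405 nm absorbance ratio. Arachidonic acid at 40 uM (final) was turned over for 30 min at room temperature by 150 nM human 12hLO, pH 7.0 Hepes buffer, after 15 min compound preincubation.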
KB-V1 MDR tox = KB-V1 MDR subline cytotoxicity; KB-V1 MDR cells viability, CellTiter-Glo, 72 h; 400,000 tested, 3.4% active; Potency, µM (titrated, usually from 46.1 µM), usual class: cytotoxic; AID 1347076; also: nearly all actives have a fitted effect of over 60% in size
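Drug-selected KB-V1 cells, grown in DMEM lacking phenol red with 10% FBS, receive compound titrations; after three days at 37 degrees C, surviving cell ATP is quantified by CellTiter-Glo luminescence and responses normalized and curve-fitted.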
KB-3-1 tox = kills parental KB-3-1 adenocarcinoma cells | KB-3-1 viability, CellTiter-Glo ATP luminescence, 72 h | Potency, µM (titrated, usually from 46.1 µM), usual class: cytotoxic | 400,000 tested, 1.4% active | AID 1347075; also: nearly all actives have a fitted effect of over 60% in size
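Luminescent ATP read-out (CellTiter-Glo) measures survival of drug-naive KB-3-1 cells after 72 h compound exposure at 37 °C. Titration series was screened from lowest to highest concentration, with DMSO vehicle plates as background controls.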
MCF10A rerep = DNA re-replication induction in MCF 10a cells; AID 624296; Potency, µM (titrated, usually from 46.1 µM), usual class: activators; 350,000 tested, 2.9% active; MCF 10A DNA re-replication, Hoechst nuclear intensity, 48 h; also: nearly all actives have a fitted effect of over 50% in size
PINK1 expr mod = modulators of PINK1 expression; 410,000 tested, 0.2% active; AID 624263; PINK1 immunofluorescence, high-content cytometry, 24 h; Potency, µM (highest dose often 76.6 µM), most hits filed as activators; active = well fitted activation curve with a large enough effect; inconclusive = small, poorly fitted or top-dose-only effect; cell line not stated here; also: nearly all actives have a fitted effect of over 65% in size
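Readout is PINK1 immunofluorescence, quantified alongside mitochondrial, cell and nuclear markers by laser-scanning microplate cytometry. Cells from a stable line were exposed to compound titrations (5 concentrations) for 24 hours, with CCCP controls.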
Numbers stand for hits; i = inactive; ? = inconclusive; nt = not tested or not shown; ! = a repeat was not active; [ ] = another dose, or the depositor's remark. Unless noted, calls follow the shape of the dose curve; as a rule, active = well fitted curve in the direction sought with a large enough effect; inconclusive = small, poorly fitted or top-dose-only effect, or another doubt; inactive = no such curve, though single readings can be large; an effect the other way counts as inactive or inconclusive.

SMILES	SW480 rerep	12-LOX inh	KB-V1 MDR tox	KB-3-1 tox	MCF10A rerep	PINK1 expr mod
CCCCSc1oc(-c2ccco2)nc1S(=O)(=O)c1ccccc1	i	?	?	i	i	i
CCCn1nnc(NC(=O)c2ccccc2Br)n1	5.2µM	i	i	i	18µM	nt
CSc1nsc(SCC(=O)NCc2ccc(F)cc2)n1	nt	i	nt	nt	nt	nt
O=C(/C=C/c1ccc(-c2ccccc2[N+](=O)[O-])o1)c1ccccc1	?	i	i	i	?	i
O=S(=O)(c1cccc(COc2ccc(Cl)cc2Cl)c1)N1CCOCC1	i	i	?	?	?	i
Cc1ccc(N(CC(O)Cn2nc(C)cc2C)S(=O)(=O)c2ccc3ccccc3c2)cc1 (configuration not stated)	i	?	5.8µM	i	i	i
COc1cccc(NC(=O)c2sc3nc(N4CCOCC4)c4c(c3c2N)CC(C)(C)OC4)c1	nt	i	i	i	nt	i
COC(=O)Nc1nc2ccc(C(=O)c3ccc(F)cc3)cc2[nH]1	nt	i	nt	nt	nt	nt
CCn1cc[n+](C)c1P(c1ccccc1)c1ccccc1	i	40µM	i	7.3µM	i	i
Cc1ccc(S(=O)(=O)Nc2ccccc2C(=O)N2CCOCC2)cc1	i	i	i	?	i	i
COc1ccccc1N1CCN(c2ccc(-c3ccccc3)nn2)CC1	4.11µM	?	2.06µM	2.06µM	2.59µM	i
CCN(CC(=O)Nc1ccccc1C(F)(F)F)C(=O)c1cc(-c2ccccc2)nn1-c1ccccc1	i	i	i	i	10µM	i
CCc1ccccc1NC(=O)Cn1nnc(C(=O)NCc2cccs2)c1N	3.3µM	i	i	9.2µM!	?	i
O=C1NCCCCCCN(Cc2ccncc2)[C@@H]2CN(C(=O)Nc3ccc4c(c3)OCCO4)CC[C@H]12	nt	i	nt	nt	nt	nt
COc1cc(/C=N/Nc2cccc(C)c2)cc(Br)c1O	i	2.8µM	i	?	i	i
CCSc1oc(-c2ccco2)nc1S(=O)(=O)c1ccc(C)cc1	i	?	?	i	i	i
Cc1cccc(-c2noc(-c3cn(CC(=O)NCc4cccs4)c4nc(C)ccc4c3=O)n2)c1	nt	i	nt	nt	nt	nt
CNC(=O)C1CCCCN1C(=O)Cc1nc(-c2ccccc2)oc1C (configuration not stated)	nt	i	nt	nt	nt	nt
CCCC1=Nc2cc(C(=O)NCCc3ccccc3)ccc2Sc2ccc(C)cc21	nt	i	?	7.3µM	nt	i
Cc1ccc(N/C=C2/Sc3ccccc3NC2=O)cc1	i	i	?	i	18µM	40µM
CCOC(=O)c1nc(NCCc2ccccc2)sc1C	i	i	i	i	2.1µM	i
CCN(CC)C(=O)CSc1nnc(-c2cc3ccccc3cc2O)n1CC	i	?	2.91µM	3.26µM	i	i
COc1ccccc1C(=O)NC(=S)NNC(=O)c1sc2ccccc2c1Cl	i	i	i	i	5.2µM	i
CN1CCc2c(OCC(=O)N3CCCc4ccccc43)cccc2C1=O	?	i	?	i	i	i
CN1C(=O)/C(=C/c2ccccc2F)Sc2ccc(C(=O)N3CCCC3)cc21	i	i	i	i	i	i
SMILES	SW480 rerep	12-LOX inh	KB-V1 MDR tox	KB-3-1 tox	MCF10A rerep	PINK1 expr mod
COc1ccc(C(=O)N2CC3(Cc4ccccc4N([S+](C)(=O)[O-])C3)C2)cc1	nt	i	nt	nt	nt	nt
CCCc1nnc(NC(=O)Cn2ccc3ccc(Cl)cc32)s1	nt	i	nt	nt	nt	nt
CC(=O)c1ccc(-c2ccc(C(=O)O)o2)cc1	nt	i	nt	nt	nt	nt
CC1(C(=O)NC2CCCCCC2)CCC(=O)N1Cc1ccc2c(c1)OCO2 (configuration not stated)	i	i	21µM	i	i	i
O=C(O)CCC(=O)Nc1cccc(-c2csc(-c3ccccc3)n2)c1	i	i	i	i	i	i
CCCCNc1ccc2c3c(cccc13)C(=O)N(CCCC)C2=O	20.6µM	i	?	i	7.31µM	?
CCNC(=O)NC(=O)COC(=O)c1cc(-c2ccco2)nc2ccccc12	nt	6.3µM	nt	nt	nt	nt
Cc1ccccc1NC(=O)CCCSc1nc2ccccc2s1	i	i	15µM	i	i	i
Cc1cccc(Cn2cnc3ccccc32)c1	i[9.22 µM]	i	?	i	i	i
